Screening results: PubChem BioAssay, several laboratories
Hits are enriched below; roughly 3.9% of the tested compounds scored in any of these assays.
CCHF vOTU inh: CCHFV vOTU protease inhibitors, primary screen, biochemical, Pep-AMC substrate, fluorescence | 0.55% of 370,000 active | Crimean-Congo hemorrhagic fever virus L polyprotein viral ovarian tumor (vOTU) protease … | AID 651958, 2012 | inhibition, % at 11.5 µM; in the data active = inhibition above about 30%; note: 0% = vehicle wells with enzyme and 100% = no enzyme wells
Bead autofluor: flagged as autofluorescent in microsphere protease counterscreen; compound autofluorescence counterscreen, microsphere flow cytometry; stronger effect = higher value; fluorescence intensity (concentration not given with the values); 3.1% of 360,000 active; in the data active = fluorescence intensity above about 16000; inconclusive = no clear call, values can overlap the other calls
BoNT F protease: BoNT/F light chain protease inhibitors, primary screen, biochemical, flow cytometry, MLPCN library; inhibition, % at 10 µM; 0.22% of 360,000 active; Botulinum neurotoxin type F light chain protease (Clostridium botulinum); Multiplex microsphere protease cleavage assay; in the data active = inhibition above about 35%, passing the limit was not always enough; inconclusive = no clear call, values can overlap the other calls; note: plate controls were buffer without enzyme for full effect and enzyme alone for no effect
Anthrax LF inh2: Bacillus anthracis LF protease inhibitors, primary screen, biochemical, multiplex microsphere, MLPCN library; 0.12% of 360,000 active; inhibition, % at 10 µM; multiplex microsphere protease cleavage assay; AID 588501, 2011; note: plate controls were buffer without enzyme for full effect and enzyme alone for no effect
Target sequence (P15917 whole entry, looked up): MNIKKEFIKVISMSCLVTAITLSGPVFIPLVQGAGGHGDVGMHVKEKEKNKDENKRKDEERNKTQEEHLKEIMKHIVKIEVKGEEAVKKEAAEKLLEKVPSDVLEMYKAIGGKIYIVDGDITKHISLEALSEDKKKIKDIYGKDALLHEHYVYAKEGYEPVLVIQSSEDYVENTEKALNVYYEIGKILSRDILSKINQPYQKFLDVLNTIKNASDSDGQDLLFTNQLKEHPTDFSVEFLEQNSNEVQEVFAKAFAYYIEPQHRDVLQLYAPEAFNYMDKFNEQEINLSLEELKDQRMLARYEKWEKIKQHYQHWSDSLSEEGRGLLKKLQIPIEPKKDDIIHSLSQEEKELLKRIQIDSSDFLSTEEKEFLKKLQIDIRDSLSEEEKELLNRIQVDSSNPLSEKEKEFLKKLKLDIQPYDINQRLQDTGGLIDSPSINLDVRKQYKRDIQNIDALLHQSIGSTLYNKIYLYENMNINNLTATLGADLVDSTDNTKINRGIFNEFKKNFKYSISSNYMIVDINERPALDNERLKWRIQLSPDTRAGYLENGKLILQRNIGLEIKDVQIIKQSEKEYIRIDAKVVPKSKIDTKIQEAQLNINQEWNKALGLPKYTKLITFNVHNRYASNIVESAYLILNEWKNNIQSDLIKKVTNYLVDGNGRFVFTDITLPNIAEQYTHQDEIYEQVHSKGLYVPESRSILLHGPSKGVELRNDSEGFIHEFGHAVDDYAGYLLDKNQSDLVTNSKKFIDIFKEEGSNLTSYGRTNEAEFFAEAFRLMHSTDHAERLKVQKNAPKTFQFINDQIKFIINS
3CLpro inhibitor: SARS-CoV 3CLpro protease inhibitors, primary screen, biochemical, quenched FRET | recombinant SARS-CoV 3CLpro, quenched FRET peptide cleavage | Replicase polyprotein 1ab (Severe acute respiratory syndrome coronavirus), P0C6X7 | 0.14% of 290,000 active | inhibition, % at 6 µM; in the data active = inhibition above about 12%
BoNT-A LC inh2: BoNT/A light chain protease inhibitors, primary screen, biochemical, flow cytometry, MLPCN library. Botulinum neurotoxin type A light chain protease (Clostridium botulinum A str. ATCC 3502). multiplex microsphere protease substrate cleavage. inhibition, % at 10 µM. 0.17% of 360,000 active. AID 588499, 2011; note: plate controls were buffer without enzyme for full effect and enzyme alone for no effect
An asterisk follows results filed as active; ? = inconclusive; · = not tested or not shown. Cut-off read from the data, not from the text of the source, unless noted: active = inhibition above about 30%; inconclusive = no clear call, values can overlap the other calls; inactive = below that.

SMILES	CCHF vOTU inh	Bead autofluor	BoNT F protease	Anthrax LF inh2	3CLpro inhibitor	BoNT-A LC inh2
C=CCn1c(SCC(=O)NCc2ccc3c(c2)OCO3)nc2scc(-c3ccc(F)cc3)c2c1=O	3	6920	12	7	3	1
CCCCn1c(CN(C)Cc2ccccc2)nc2c1c(=O)n(C)c(=O)n2C	14	19708*	-2	-6	-5	0
Nc1[nH]c(C(=O)c2ccccc2)c(-c2ccc3ccccc3c2)c1C(=O)NCc1cccc2ccccc12	6	·	·	·	·	·
CCCCNC(=O)OCCCN1CCC2(CCC(c3ccccc3)CC2)C1 (centres undefined)	0	·	·	·	·	·
c1ccc(OCCn2cnc3ccccc32)cc1	-1	17262*	25	-4	-6	?
COc1ccccc1C(=O)NC1CCCCN(Cc2cccc(Cl)c2)C1=O (centres undefined)	0	·	·	·	·	·
COc1ccccc1-n1c(C)nnc1SCC(=O)Nc1cc(C)cc(C)c1	-5	23628*	0	-2	4	0
FC(F)(F)Oc1cccc(Cn2ccc3ccc(-c4ccc5ccn(Cc6cccc(OC(F)(F)F)c6)c5c4)cc32)c1	19	·	·	·	·	·
CC(=O)NC(=O)NC1CSCC1OC(C)=O (centres undefined)	-4	23409*	-4	-2	-6	?
CC1=NN(c2ccccc2)C(=O)/C1=C\C=C\c1ccccc1	-5	·	·	·	5	·
C=CCNC(=S)N(C)[C@H]1C[C@H]2c3cc(-c4ccccc4C)ccc3CCN2C[C@H]1[C@H](C)O	16	·	·	·	·	·
COc1ccc(Cl)cc1N(CC(=O)Nc1ccccc1SC)S(C)(=O)=O	19	19767*	0	2	4	?
Brc1ccc(CSc2nnc(SCc3ccccc3)s2)cc1	-2	·	·	·	·	·
c1ccc(-n2nnnc2SCc2ccccn2)cc1	-5	8801	-1	11	-7	0
O=C(O)CCCC(=O)Nc1ccc(Br)cc1	2	23089*	0	-1	-2	0
O=C(Nc1ccc(F)cc1)Nc1c(-c2ccc(F)cc2)nc2ncccn12	-15	·	·	·	·	·
CC1=NN(c2ccc(Cl)c(C(=O)O)c2)C(=O)C1	16	2252	-3	-2	1	0
Cc1cccc(C(=O)Nc2cccc(C(=O)N/N=C/c3cccc(C)n3)c2)c1	6	3795	16	-7	-2	-2
CCn1c(SCC(=O)Nc2ccc(C(=O)OC)cc2)nnc1-c1cccc(Cl)c1	3	·	·	·	·	·
O=C(Nc1ccccc1C(F)(F)F)N1CCN(C(c2ccccc2)c2ccccc2)CC1	8	22149*	-9	0	-6	?
O=C(CCCl)NC1CCCCN(Cc2ccc(OC(F)(F)F)cc2)C1=O (centres undefined)	13	·	·	·	·	·
CCOP(=O)(OCC)c1nc(-c2cccc3ccccc23)oc1NCc1ccc(OC)cc1	-73	5422	-11	-4	-1	-2
O=C(Nc1cc(C(F)(F)F)cc(C(F)(F)F)c1)c1ccc(Cn2cc(C(F)(F)F)ccc2=O)cc1	1	20069*	-3	0	-1	?
c1ccc2c(c1)OCC(c1nn3c(Cn4nnc5ccccc54)nnc3s1)O2 (centres undefined)	7	16268*	1	2	1	?
CC(C)(C)c1ccc(-c2nc3c(C#N)c(-c4ccc5c(c4)OCO5)ccn3n2)cc1	6	20531*	-4	0	-3	-1
SMILES	CCHF vOTU inh	Bead autofluor	BoNT F protease	Anthrax LF inh2	3CLpro inhibitor	BoNT-A LC inh2
Cc1cc(OCCCCN2C(=O)NC(C)(C)C2=O)cc(C)c1Cl	2	23207*	0	-2	-3	0
Cc1cccc(N2C(=O)CC(N(C(=O)c3ccco3)c3cccc(C)c3)C2=O)c1 (centres undefined)	-13	17561*	-7	0	1	?
Cc1ccccc1CS(=O)(=O)Cc1ccc(C(=O)Nc2ccccc2C)o1	-2	·	·	·	·	·
COC(=O)c1ccc(NC(=O)c2ccc(CN3CCOCC3)cc2)cc1	2	16430*	2	0	-4	0
Cc1ccc(NC(=O)CSc2nc(NS(=O)(=O)c3ccc(C)cc3)cc(=O)[nH]2)cc1	9	19078*	4	-2	1	?
Cc1ccccc1NC(=O)CN1C(=O)CSc2ccccc21	-1	4498	0	-5	2	1
Cc1cccc(Cn2cc(CN3CC(N(C)CCCOC(=O)c4cc5ccccc5o4)CS3(=O)=O)nn2)c1 (centres undefined)	0	·	·	·	·	·
C[C@@H]1C[C@H]2O[C@@H]2/C=C\C=C\C(=O)Cc2cc(O)cc(O)c2C(=O)O1	-7	·	·	·	·	·
COc1ccc(CN2C(=O)CN(C3CCCCCC3)C(=O)C2c2ccc(OC)c(OC)c2)cc1 (centres undefined)	-12	10137	-2	-1	3	-1
O=C(NCc1cccnc1)C1CCN(S(=O)(=O)c2cccs2)CC1	1	23889*	-2	0	2	-2
CN(Cc1cn(Cc2ccccc2)nn1)S(=O)(=O)c1ccccc1Br	-1	·	·	·	·	·
COc1cccc(C2NC(=O)NC(O)(C(F)(F)F)C2C(=O)c2cccnc2)c1OC (centres undefined)	-2	22761*	0	1	-2	1
CC(C)C(=O)Nc1ccc2oc(-c3cc(F)c(F)cc3Cl)nc2c1	9	24150*	0	1	0	-1
COC(=O)C1C(=O)/C(=C(/C)N2CCCC2)C(=O)CC1(C)C (centres undefined)	0	23073*	-1	0	3	?
c1ccc2c(c1)[nH]c1c(N3CCOCC3)ncnc12	-5	6374	-12	2	0	-1
CN(c1ccc(C(=O)NCCc2ccccc2)cc1)S(C)(=O)=O	-12	20035*	0	0	5	2
CSc1ccccc1N1CCN(C(=O)Nc2ccc3c(c2)NC(=O)CO3)CC1	-4	21233*	0	-9	1	?
CCSc1ccc([C@@H]2[C@H]3C(=O)N(CC)C(=O)[C@H]3[C@]3(C(=O)OC)CCCCN23)cc1	10	21568*	30	4	·	-4
COc1ccc(NC(=O)c2c(C(F)(F)F)nn(C)c2SCc2ccccc2)cc1	8	16890*	-3	-2	6	-1
O=C(Nc1nc(-c2cccnc2)cs1)c1cccc([N+](=O)[O-])c1	15	4501	-2	-1	1	-1
Cc1c(NC(=O)c2ccccc2F)c(=O)n(-c2ccccc2)n1C	-11	16314*	0	2	0	?
Cc1ccc(=O)n(C(C(=O)NCc2ccco2)C(=O)c2ccc(F)cc2)c1 (centres undefined)	-4	22339*	0	-1	-9	0
Cc1ccc[n+](CC2OCc3ccccc3CO2)c1	6	1967	-5	0	-1	0
Cc1cc(N/C(=C\C(=O)c2ccccc2)c2ccccc2)ccc1Br	-8	·	·	·	·	·
